Source: ChEMBL document CHEMBL3988442, “University of Dundee, Small-Polar-MMV Screening Library” (2021)
The whole screen tested about 69,000 compounds, of which about 950 (1.4%) showed an effect of 50% or more. Only a selection was taken, and strong results are over-represented in it overall.

system: Mycobacterium tuberculosis; experiment: Cornell M. t heat shock assay; format: functional, organism-based; design: dose or concentration left out as unconfirmed; also: in the data most compounds retested in dose-response had high values

**Q.** How did the “Percent Effect” value turn out when `Cn1cc(N2C(=O)CC[C@@H]3[C@H]2CCN3CCc2ccccc2)cn1.O=C(O)C(F)(F)F.O=C(O)C(F)(F)F` was run?
**A.** -25.96%

**Q.** `Cc1nc(Nc2cnccn2)cc(C2CN(C(C)C)C2)n1.O=CO` was tested. Which “Percent Effect” value did it give?
**A.** -9.635%

**Q.** `O=C1C[C@H]2CC[C@@H](CN1)N2c1cc(-c2ccccc2F)nc2ccnn12` was tested. Which “Percent Effect” value did it give?
**A.** 8.242%

**Q.** `CN(CCCOc1ccccc1)Cc1nc2c(cnn2C)c(=O)[nH]1` was tested. Which “Percent Effect” value did it give?
**A.** -3.727%

**Q.** How did the “Percent Effect” value turn out when `CNc1cncc(C2CCCN2Cc2ccccc2OCC(=O)O)n1` (configuration not stated) was run?
**A.** 2.446%

**Q.** Which “Percent Effect” value does the source give for `Cc1cccc(CN2CCCn3c(nnc3Cn3cccn3)C2)n1.O=C(O)C(F)(F)F` here?
**A.** -30.89%

**Q.** `COc1cccc(C(O)CNC(=O)CC2CCCCC2)c1` (configuration not stated) was tested. Which “Percent Effect” value did it give?
**A.** 9.16%

**Q.** `c1cc(-c2nc3c(c(NCCn4ccnn4)n2)CCNCC3)ccn1` was tested. Which “Percent Effect” value did it give?
**A.** -28.7%

**Q.** How did the “Percent Effect” value turn out when `CN(C)CC1CN(Cc2cccc(C#N)c2)Cc2nccn2C1.O=C(O)C(F)(F)F.O=C(O)C(F)(F)F` (configuration not stated) was run?
**A.** -5.749%

**Q.** With `CCN(CC)CCn1c(NC(=O)c2scnc2C)nc2ccccc21` as the molecule, how does the “Percent Effect” value read?
**A.** 46.93%

**Q.** `Cn1cccc1C(=O)NC[C@]12COC[C@H]1CN(Cc1nccs1)C2.O=C(O)C(F)(F)F` was tested. Which “Percent Effect” value did it give?
**A.** -42.54%

**Q.** How did the “Percent Effect” value turn out when `Br.Cc1cc(C)c(N(CC(O)CNCc2ccccc2)S(C)(=O)=O)c(C)c1` (configuration not stated) was run?
**A.** 3.921%

**Q.** How did the “Percent Effect” value turn out when `CN(C)CCN1C(=O)CCCC12CCCN(Cc1cccs1)C2.O=C(O)C(F)(F)F.O=C(O)C(F)(F)F` (configuration not stated) was run?
**A.** -7.663%

**Q.** With `COCCN1CCC2(COCCN(Cc3ccc4c(c3)OCO4)C2)C1.O=C(O)C(F)(F)F.O=C(O)C(F)(F)F` (configuration not stated) as the molecule, how does the “Percent Effect” value read?
**A.** -9.9%

**Q.** Which “Percent Effect” value does the source give for `Cc1cccc(CNC(Cc2ccsc2)c2nccs2)n1` (configuration not stated) here?
**A.** 101.9%

**Q.** How did the “Percent Effect” value turn out when `COC[C@@H]1CCC[C@]12CN(Cc1ccco1)CCO2.O=C(O)C(F)(F)F` was run?
**A.** -13.34%

**Q.** With `Cc1ccc2c(c1)OCCCC2NCc1nnc2n1CCCCC2` (configuration not stated) as the molecule, how does the “Percent Effect” value read?
**A.** -7.759%

**Q.** How did the “Percent Effect” value turn out when `Cc1nnc2n1CCN(Cc1ncc(-c3ccccc3)o1)C2` was run?
**A.** -5.111%

**Q.** For `O=C(O)C(F)(F)F.O=C(c1ccco1)N1CCCC12CCN(c1ncccn1)CC2`, which “Percent Effect” value is on record?
**A.** -4.902%

**Q.** With `COc1ccc(C)cc1CN1CCC(c2cc3ncccc3cn2)CC1.Cl` as the molecule, how does the “Percent Effect” value read?
**A.** 102.1%

**Q.** With `O=C(CCN1CCN(c2ccc3nncn3n2)CC1)N1CCCCC1` as the molecule, how does the “Percent Effect” value read?
**A.** -7.972%

**Q.** How did the “Percent Effect” value turn out when `Cc1ccc(N2CC[C@@H]3[C@@H]2CCN3C(=O)Cc2cccs2)nn1.O=C(O)C(F)(F)F` was run?
**A.** 1.861%

**Q.** With `CC(=O)N1CCCC1c1nnn2cc(Nc3ccccc3)ccc12.O=C(O)C(F)(F)F` (configuration not stated) as the molecule, how does the “Percent Effect” value read?
**A.** 86.99%

**Q.** With `CCc1cc(NC2CCOCC2)n2nc(C)c(C)c2n1` as the molecule, how does the “Percent Effect” value read?
**A.** -7.332%

**Q.** With `CCC(=O)NCC(=O)NCC1CCN(c2cc(Cl)ccc2C)C1` (configuration not stated) as the molecule, how does the “Percent Effect” value read?
**A.** -4.009%

**Q.** For `Cc1oc(-c2ccc(Cl)cc2)nc1C(=O)NC1=NCCS1`, which “Percent Effect” value is on record?
**A.** 105.8%

**Q.** With `Cc1ccccc1C1CCN(CCn2cc(-c3cccc(O)c3)nn2)C1` (configuration not stated) as the molecule, how does the “Percent Effect” value read?
**A.** 72.96%

**Q.** How did the “Percent Effect” value turn out when `Cn1cccc1C1CCCN1Cc1noc(C(C)(C)C)n1` (configuration not stated) was run?
**A.** -40.09%

**Q.** With `Cn1ccnc1CNC1CCCOc2c1ccc1ccccc21` (configuration not stated) as the molecule, how does the “Percent Effect” value read?
**A.** 95.81%

**Q.** With `Cc1ccc(N2CCC3(CCN(C(=O)c4ccnnc4)CC3)CC2)nn1.O=C(O)C(F)(F)F` as the molecule, how does the “Percent Effect” value read?
**A.** -48.43%

**Q.** Which “Percent Effect” value does the source give for `COCCN1CCN(CCS(C)(=O)=O)CC1C` (configuration not stated) here?
**A.** -13.47%

**Q.** For `COc1cc(CNCC(O)c2cccc(F)c2)cc2c1OCO2.Cl` (configuration not stated), which “Percent Effect” value is on record?
**A.** -9.248%

**Q.** Which “Percent Effect” value does the source give for `CSc1[nH]nc(NC(=O)c2ccncc2)c1C#N` here?
**A.** 6.331%

**Q.** `Cc1ccc(CN2Cc3ccccc3O[C@]3(CC[C@H](CO)CC3)C2)o1.Cl` was tested. Which “Percent Effect” value did it give?
**A.** -44.64%

**Q.** With `COc1ccccc1CN1CCc2c(nc(-c3ccccn3)[nH]c2=O)C1` as the molecule, how does the “Percent Effect” value read?
**A.** 93.29%

**Q.** `Cc1cc(C[C@@H]2CCC[C@H]2NCc2cc(F)ccc2F)on1.O=C(O)CC(O)(CC(=O)O)C(=O)O` was tested. Which “Percent Effect” value did it give?
**A.** -16.01%

**Q.** How did the “Percent Effect” value turn out when `Fc1cccc(CN2CCC(c3noc(-c4ccccn4)n3)CC2)c1F` was run?
**A.** 12.47%

**Q.** With `Cc1cc(N(C)C)nc(C2CCNC2)n1.Cl.Cl` (configuration not stated) as the molecule, how does the “Percent Effect” value read?
**A.** -43.84%

**Q.** For `CC(=O)N(Cc1noc(C2CC2)n1)C1CCN(Cc2ccncc2)C1` (configuration not stated), which “Percent Effect” value is on record?
**A.** -2.088%

**Q.** `CCc1ccc(C(C)NCc2nccn2Cc2ccccc2)o1` (configuration not stated) was tested. Which “Percent Effect” value did it give?
**A.** 91.1%

**Q.** `NC(=O)CN1CCC(c2noc3cc(F)ccc23)CC1` was tested. Which “Percent Effect” value did it give?
**A.** -31.79%

**Q.** For `O=C(O)C(F)(F)F.O=C(O)C(F)(F)F.c1cncc(C2COC3(CCN(CC4CCOCC4)CC3)C2)c1` (configuration not stated), which “Percent Effect” value is on record?
**A.** -13.27%

**Q.** With `CO[C@H]1CCN(C(=O)Cc2ccsc2)[C@@H]2CN(CC3CC3)C[C@H]12.O=C(O)C(F)(F)F` as the molecule, how does the “Percent Effect” value read?
**A.** -6.3%

**Q.** How did the “Percent Effect” value turn out when `COC(=O)C(NC(=O)c1ccc(N(C)C)nc1)c1ccccc1` (configuration not stated) was run?
**A.** 22%

**Q.** How did the “Percent Effect” value turn out when `CC1=N[C@@]2(CC[C@@H]3CNC[C@@H]32)C(=O)N1CC(C)C.O=C(O)C(F)(F)F` was run?
**A.** -9.466%

**Q.** With `COc1cccc(OC)c1CN1CC(=O)N(c2ccc(C)cc2)CC1C` (configuration not stated) as the molecule, how does the “Percent Effect” value read?
**A.** 53.82%

**Q.** How did the “Percent Effect” value turn out when `CC(C)(O)CCc1cccc(C(=O)NCc2cnn3cccnc23)c1` was run?
**A.** -5.166%

**Q.** How did the “Percent Effect” value turn out when `Cc1ccc2c(n1)N(Cc1cccnc1)CCN(C(=O)C1CC1)C2.O=C(O)C(F)(F)F.O=C(O)C(F)(F)F` was run?
**A.** -27.88%

**Q.** Which “Percent Effect” value does the source give for `CN(C(=O)NCc1nccn1Cc1ccccc1)C1CC1` here?
**A.** -34.67%

**Q.** How did the “Percent Effect” value turn out when `Clc1cccc(N2CCC(NCc3ncc[nH]3)C2)c1` (configuration not stated) was run?
**A.** 62.08%

**Q.** For `CC(C)n1ccnc1CN1CCOC(CCc2ccccc2)C1` (configuration not stated), which “Percent Effect” value is on record?
**A.** -0.01061%

**Q.** How did the “Percent Effect” value turn out when `O=C(CC1CCCC1)N1C[C@H](Oc2cccnc2)[C@H]2OCCC[C@H]21.O=C(O)C(F)(F)F` was run?
**A.** 0.71%

**Q.** With `Fc1ccccc1CN(CCCn1ccnc1)CC1CCOC1.O=C(O)CC(O)(CC(=O)O)C(=O)O` (configuration not stated) as the molecule, how does the “Percent Effect” value read?
**A.** -23.62%

**Q.** Which “Percent Effect” value does the source give for `Cc1nn(C)c2nc(-c3ccccn3)nc(NCCC3CCCN3C)c12` (configuration not stated) here?
**A.** -21.22%

**Q.** With `COc1ccc2c(c1)CN(C)C(=O)CCN2CC(O)C(C)(C)C` (configuration not stated) as the molecule, how does the “Percent Effect” value read?
**A.** 46.8%

**Q.** `FC1(F)CCN(Cc2ccccn2)CC12CCN(c1cccnc1)C2.O=C(O)C(F)(F)F.O=C(O)C(F)(F)F.O=C(O)C(F)(F)F` (configuration not stated) was tested. Which “Percent Effect” value did it give?
**A.** -10.62%

**Q.** How did the “Percent Effect” value turn out when `CCCc1nc(N2CCCC(CCOC)C2)c2cnn(C)c2n1` (configuration not stated) was run?
**A.** -22.83%

**Q.** Which “Percent Effect” value does the source give for `CC1CCN(c2ncc(-c3ccccc3F)c(-c3nccn3C)n2)CC1` here?
**A.** 17.54%

**Q.** Which “Percent Effect” value does the source give for `Cc1cccnc1CN1CC[C@H](Oc2cccc(F)c2)[C@@](C)(O)C1` here?
**A.** 104.4%

**Q.** For `COc1coc(C(=O)Nc2nc(C)cs2)cc1=O`, which “Percent Effect” value is on record?
**A.** 66.21%

**Q.** For `Cc1cnn(CC2CCCN2CC(=O)NCc2ccccn2)c1` (configuration not stated), which “Percent Effect” value is on record?
**A.** -22.46%

**Q.** `Cc1nc(CN2C(=O)C[C@H]3[C@H]2CCN3CC2CCOC2)cs1.O=C(O)C(F)(F)F` (some centres not stated) was tested. Which “Percent Effect” value did it give?
**A.** -4.028%
